# According to PubChem BioAssay:
# The source made the active and inactive calls.
# Legend:
# [1] = binders of probe aFSTL3 on microarray, primary screen, stem cell growth factor project, biochemical, small-molecule microarray, fluorescence 635/667 (AID 1064); conditions: higher = more signal;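 also: measures binding of the biotinylated anti-FSTL3 antibody to printed compounds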
# [2] = binders from COS7 lysate, DM2A8 probe, primary screen, torsin A project, cell lysate, small-molecule microarray, fluorescence 635/667 (AID 1065); conditions: higher = more signal, COS7 lysate expressing mutant human TOR1A
# [3] = binders of probe aFGF2 on microarray, primary screen, stem cell growth factor project, biochemical, small-molecule microarray, fluorescence 635/667 (AID 1067); conditions: higher = more signal;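 also: measures binding of biotinylated aFGF2 protein to printed compounds on slides; z-score merges feature fluorescence and signal-to-noise across triplicate slides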
# [4] = binders of probe aFGF10 on microarray, primary screen, stem cell growth factor project, biochemical, small-molecule microarray, fluorescence 635/667 (AID 1071); conditions: higher = more signal;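 also: score merges 667 nm spot intensity and signal to noise from triplicate slides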
# [5] = target: Neurogenic locus notch homolog protein 2 (Homo sapiens) (UniProt Q04721); experiment: Notch2 binders on small-molecule microarrays, primary screen, biochemical, small-molecule microarray, 635 nm fluorescence, stem cell growth factors (AID 1073); conditions: Notch2 binding, higher = more signal
# [6] = target: Pro-neuregulin-1, membrane-bound isoform (Homo sapiens) (UniProt Q02297); experiment: NRG1 binders on small-molecule microarrays, primary screen, psychiatric disease protein project, biochemical, small-molecule microarray, fluorescence 635/667 (AID 1075); conditions: NRG1 binding, 635 nm fluorescence, higher = more signal;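 also: score combines 667 nm spot fluorescence with signal to noise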
# [7] = system: Neuregulin-1 EGF-like domain; experiment: binders of neuregulin-1 EGF-like domain, primary screen, biochemical, small-molecule microarray, 635 nm fluorescence (AID 1081); conditions: small-molecule microarray binding, higher = more signal;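 also: binding of the protein to compounds printed on small-molecule microarray slides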
# [8] = FRG1 promoter luciferase signal modulators, primary screen, FRG1 inhibition for FSHD, cell-based, C2C12 myotubes, firefly/Renilla luciferase, luminescence (AID 1084); conditions: higher = more signal, called active from +8 up or from −8 down
# [9] = binders of probe aFST on microarray, primary screen, stem cell growth factor project, biochemical, small-molecule microarray, fluorescence 635/667 (AID 1086); conditions: higher = more signal;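 also: score merges 667 nm fluorescence with signal-to-noise of each printed compound spot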
# [10] = binders of probe aHhip on microarray, primary screen, stem cell growth factor project, biochemical, small-molecule microarray, fluorescence 635/667 (AID 1087); conditions: higher = more signal;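 also: score merges spot fluorescence at 667nm with spot signal to noise ratio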
# [11] = system: PRMT1 (protein arginine N-methyltransferase 1); experiment: PRMT1 binders on small-molecule microarrays, primary screen, biochemical, small-molecule microarray, 635 nm fluorescence (AID 1088); conditions: small-molecule microarray binding, higher = more signal;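 also: binding of Prmt1 protein to compounds spotted on small-molecule microarray slides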
# [12] = yeast growth modulation, basal conditions, primary screen, YJM789 clinical isolate, OD600, 24 h (AID 1089);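 also: growth of clinical yeast isolate S. cerevisiae YJM 789 seeded 1000 cells per well; test concentration not given here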; conditions: S. cerevisiae YJM789 growth, higher = more signal, called active from +8 up or from −8 down
# [13] = fission yeast growth modulation, primary screen, strain 972, OD600, 24 h, no modulator (AID 1090);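 also: basal condition with compound alone and no growth modifier present; test concentration not given here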; conditions: S. pombe 972 growth, higher = more signal, called active from +8 up or from −8 down
# [14] = S. cerevisiae growth modulation with rapamycin, primary screen, strain BY4716, OD600, 96 h (AID 1091); conditions: higher = more signal, called active from +8 up or from −8 down; also: test concentration not given here
# [15] = target: Torsin-1A-interacting protein 2 (Homo sapiens) (UniProt Q8NFQ8); experiment: LULL1 binders on small-molecule microarray, primary screen, cell lysate, human LULL1 lysate, 635/667 nm fluorescence (AID 1092); conditions: hLULL1 lysate binding, 635 nm fluorescence, higher = more signal;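 also: probe is lysate of COS7 cells overexpressing human LULL1; score merges per-feature 667 nm fluorescence with signal-to-noise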
# [16] = E. coli growth modulation, two-sided OD650, primary screen, E. coli filamentation project, strain DRC41, 24 h (AID 1093); conditions: OD650, 24 h, higher = more signal, called active from +8 up or from −8 down;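 also: MC1000 strain lacking acrAB efflux and sulA so SOS filamentation is blocked; test concentration not given here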
# [17] = small-molecule microarray binders of probe aLefty2, primary screen, biochemical, biotinylated probe, 635/667 nm fluorescence (AID 1094); conditions: higher = more signal;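 also: score merges spot fluorescence near 667 nm with spot signal-to-noise ratio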
# [18] = system: Noggin (protein binding on small-molecule microarray); experiment: Noggin binders on small-molecule microarray, primary screen, biochemical, 635/667 nm fluorescence (AID 1095); conditions: 635 nm fluorescence, higher = more signal;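 also: score merges 667 nm feature fluorescence with signal to noise over triplicate slides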
# [19] = target: Neurogenic locus notch homolog protein 3 (Homo sapiens) (UniProt Q9UM47); experiment: NOTCH3 binders on small-molecule microarray, primary screen, biochemical, 635/667 nm fluorescence (AID 1096); conditions: NOTCH3 binding, 635 nm fluorescence, higher = more signal
# [20] = small-molecule microarray binders of probe aEGFR, primary screen, biochemical, biotinylated probe, 635/667 nm fluorescence (AID 1097); conditions: higher = more signal;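 also: probe is a biotinylated anti-EGFR antibody binding compounds printed on slides; score combines fluorescence near 667 nm and signal to noise of each spot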
# Chain of Neurogenic locus notch homolog protein 2 (Homo sapiens) (Q04721 whole entry, looked up, canonical isoform): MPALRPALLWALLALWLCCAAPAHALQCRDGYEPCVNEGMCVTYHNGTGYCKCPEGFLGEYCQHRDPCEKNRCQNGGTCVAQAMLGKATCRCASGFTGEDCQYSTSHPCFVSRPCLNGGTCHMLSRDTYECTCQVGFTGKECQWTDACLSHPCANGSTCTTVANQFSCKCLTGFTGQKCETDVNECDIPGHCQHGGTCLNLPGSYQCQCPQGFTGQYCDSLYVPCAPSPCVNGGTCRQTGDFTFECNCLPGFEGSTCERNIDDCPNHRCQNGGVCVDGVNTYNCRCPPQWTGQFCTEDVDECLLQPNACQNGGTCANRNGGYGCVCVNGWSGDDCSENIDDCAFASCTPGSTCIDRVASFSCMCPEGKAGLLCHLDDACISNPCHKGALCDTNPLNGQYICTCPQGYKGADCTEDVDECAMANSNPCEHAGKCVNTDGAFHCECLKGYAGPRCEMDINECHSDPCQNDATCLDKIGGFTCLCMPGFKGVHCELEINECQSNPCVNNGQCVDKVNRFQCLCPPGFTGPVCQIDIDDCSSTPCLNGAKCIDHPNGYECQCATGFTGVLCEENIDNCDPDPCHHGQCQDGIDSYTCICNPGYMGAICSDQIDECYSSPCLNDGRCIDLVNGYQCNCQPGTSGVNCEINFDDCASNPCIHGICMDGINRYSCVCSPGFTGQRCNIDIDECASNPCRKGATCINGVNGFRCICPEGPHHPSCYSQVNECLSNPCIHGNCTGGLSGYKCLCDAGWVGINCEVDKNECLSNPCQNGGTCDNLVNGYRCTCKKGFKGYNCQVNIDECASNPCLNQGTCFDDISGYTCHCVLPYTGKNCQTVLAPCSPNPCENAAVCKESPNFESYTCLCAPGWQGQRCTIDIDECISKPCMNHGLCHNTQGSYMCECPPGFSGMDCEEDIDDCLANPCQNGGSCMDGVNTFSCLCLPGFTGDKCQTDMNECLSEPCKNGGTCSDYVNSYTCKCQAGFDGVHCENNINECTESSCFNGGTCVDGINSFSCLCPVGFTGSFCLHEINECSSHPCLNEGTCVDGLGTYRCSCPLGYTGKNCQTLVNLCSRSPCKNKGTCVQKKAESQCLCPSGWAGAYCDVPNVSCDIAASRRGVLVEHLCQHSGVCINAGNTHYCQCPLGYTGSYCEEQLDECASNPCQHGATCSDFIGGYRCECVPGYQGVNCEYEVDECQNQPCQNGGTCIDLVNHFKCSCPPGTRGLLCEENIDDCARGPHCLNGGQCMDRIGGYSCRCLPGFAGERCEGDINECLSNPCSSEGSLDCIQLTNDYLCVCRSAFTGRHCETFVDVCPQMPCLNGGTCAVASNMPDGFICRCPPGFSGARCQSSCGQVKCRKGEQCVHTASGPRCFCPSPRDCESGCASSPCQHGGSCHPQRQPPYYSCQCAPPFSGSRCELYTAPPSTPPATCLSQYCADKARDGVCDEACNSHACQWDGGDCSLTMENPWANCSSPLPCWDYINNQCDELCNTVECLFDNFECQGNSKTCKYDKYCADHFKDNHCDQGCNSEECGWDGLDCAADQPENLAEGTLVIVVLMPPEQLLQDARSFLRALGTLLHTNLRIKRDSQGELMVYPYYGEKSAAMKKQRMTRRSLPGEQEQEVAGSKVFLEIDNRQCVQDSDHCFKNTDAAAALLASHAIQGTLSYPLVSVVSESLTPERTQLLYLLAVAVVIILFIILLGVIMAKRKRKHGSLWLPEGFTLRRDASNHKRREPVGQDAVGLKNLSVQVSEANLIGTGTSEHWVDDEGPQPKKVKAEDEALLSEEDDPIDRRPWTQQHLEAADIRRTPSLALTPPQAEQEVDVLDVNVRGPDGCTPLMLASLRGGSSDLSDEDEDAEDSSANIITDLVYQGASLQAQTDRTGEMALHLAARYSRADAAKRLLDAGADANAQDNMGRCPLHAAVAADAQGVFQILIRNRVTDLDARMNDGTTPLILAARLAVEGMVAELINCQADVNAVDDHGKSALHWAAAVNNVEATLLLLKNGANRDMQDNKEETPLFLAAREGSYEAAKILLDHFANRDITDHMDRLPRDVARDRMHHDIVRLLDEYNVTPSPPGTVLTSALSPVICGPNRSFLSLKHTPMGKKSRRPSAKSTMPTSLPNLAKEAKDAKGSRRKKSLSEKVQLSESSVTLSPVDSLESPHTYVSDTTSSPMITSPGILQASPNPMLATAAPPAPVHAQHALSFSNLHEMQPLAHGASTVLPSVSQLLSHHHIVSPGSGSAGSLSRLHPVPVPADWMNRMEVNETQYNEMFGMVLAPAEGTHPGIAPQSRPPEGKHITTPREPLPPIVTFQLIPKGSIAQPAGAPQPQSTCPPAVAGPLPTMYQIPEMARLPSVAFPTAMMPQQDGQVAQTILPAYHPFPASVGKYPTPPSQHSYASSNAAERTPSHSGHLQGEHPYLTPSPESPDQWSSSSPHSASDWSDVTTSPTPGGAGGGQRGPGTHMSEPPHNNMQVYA
# Chain of Torsin-1A-interacting protein 2 (Homo sapiens) (Q8NFQ8 whole entry, looked up): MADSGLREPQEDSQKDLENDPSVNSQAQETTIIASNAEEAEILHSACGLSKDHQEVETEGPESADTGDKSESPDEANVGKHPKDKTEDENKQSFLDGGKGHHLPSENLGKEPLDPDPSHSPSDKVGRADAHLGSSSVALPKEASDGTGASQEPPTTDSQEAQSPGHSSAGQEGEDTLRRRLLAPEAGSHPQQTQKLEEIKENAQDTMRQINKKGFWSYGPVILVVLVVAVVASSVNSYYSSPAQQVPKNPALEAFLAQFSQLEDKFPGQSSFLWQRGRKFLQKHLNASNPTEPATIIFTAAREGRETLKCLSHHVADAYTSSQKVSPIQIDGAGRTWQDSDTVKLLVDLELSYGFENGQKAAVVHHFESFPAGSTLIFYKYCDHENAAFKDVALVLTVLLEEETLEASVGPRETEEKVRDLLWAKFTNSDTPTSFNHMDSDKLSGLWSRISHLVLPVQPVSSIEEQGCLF
# Chain of Pro-neuregulin-1, membrane-bound isoform (Homo sapiens) (Q02297 whole entry, looked up, the tested form may be a part, canonical isoform): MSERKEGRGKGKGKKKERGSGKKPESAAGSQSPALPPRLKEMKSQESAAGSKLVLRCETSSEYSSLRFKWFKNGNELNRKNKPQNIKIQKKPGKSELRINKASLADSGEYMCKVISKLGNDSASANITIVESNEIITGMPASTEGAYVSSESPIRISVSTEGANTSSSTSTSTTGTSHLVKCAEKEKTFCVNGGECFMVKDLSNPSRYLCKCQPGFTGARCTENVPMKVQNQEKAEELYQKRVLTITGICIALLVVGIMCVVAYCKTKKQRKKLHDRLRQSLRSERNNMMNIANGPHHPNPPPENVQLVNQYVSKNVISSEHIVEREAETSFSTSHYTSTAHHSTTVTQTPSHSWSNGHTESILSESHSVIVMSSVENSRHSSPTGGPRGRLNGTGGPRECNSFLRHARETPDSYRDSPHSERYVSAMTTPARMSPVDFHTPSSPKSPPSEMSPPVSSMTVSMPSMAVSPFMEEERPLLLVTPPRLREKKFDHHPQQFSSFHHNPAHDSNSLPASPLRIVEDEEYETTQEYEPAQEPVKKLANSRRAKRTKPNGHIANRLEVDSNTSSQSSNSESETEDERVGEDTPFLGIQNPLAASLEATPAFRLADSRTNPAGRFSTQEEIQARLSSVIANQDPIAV
Compound,composite z-score [1],composite z-score [2],composite z-score [3],composite z-score [4],composite z-score [5],composite z-score [6],composite z-score [7],z-score [8],composite z-score [9],composite z-score [10],composite z-score [11],z-score [12],z-score [13],z-score [14],composite z-score [15],z-score [16],composite z-score [17],composite z-score [18],composite z-score [19],composite z-score [20]
COc1ccc(NC(=O)O[C@H]2[C@H](OC(=O)Nc3ccc4c(c3)OCO4)[C@H](OC(=O)Nc3ccc4c(c3)OCO4)[C@@H](OC)O[C@@H]2CO)cc1,0.198,0.347,0.0519,0.739,0.302,0.978,0.905,3.53 (inactive),0.327,0.142,1.54,1.87 (inactive),1.41 (inactive),4.72 (inactive),2.96,0.212 (inactive),-0.121,-0.0137,0.569,-0.0922
CC(C)(C)OC(=O)CC[C@]1(C(=O)N2CCOCC2)N=C(c2ccc(OCCCO)cc2)O[C@H]1c1ccccc1CN=[N+]=[N-],0.912,1.03,-0.0296,0.286,0.684,1.26,1.5,1.57 (inactive),0.474,0.113,1.55,-0.673 (inactive),0.306 (inactive),-0.611 (inactive),3.32,-0.798 (inactive),-0.127,1.79,0.725,-0.044
CC(C)C[C@@H]1NC(=O)[C@@]23C(=O)N[C@@H](Cc4ccccc4)C2[C@H](C)[C@@]2(C)O[C@H]2C3/C=C/C/C=C\CNC(=O)[C@@H](CC(C)C)NC1=O (stereo not given in full),-0.47,-0.0387,-0.0878,0.159,0.416,0.345,0.97,2.49 (inactive),0.355,-0.206,1.55,-0.652 (inactive),-17.9 (active),0.241 (inactive),2.16,-0.313 (inactive),-0.184,0.914,0.895,-0.0814
COc1ccc(C#Cc2ccc3c(c2)[C@]2(C(=O)N3)[C@H](c3ccc(OCCO)cc3)N3[C@H](c4ccccc4)[C@H](c4ccccc4)OC(=O)[C@H]3[C@@H]2C(=O)O)cc1,-0.302,0.478,0.0296,1.12,1.34,0.343,1.25,0.373 (inactive),0.29,-0.0454,1.54,2.83 (inactive),0.685 (inactive),1.4 (inactive),3.21,2.57 (inactive),-0.232,1.29,1.04,0.0649
COC(=O)[C@@]1(Cc2ccc(F)cc2)[C@H]2c3cc(C(=O)N(C)C)n(CCN4CCOCC4)c3C[C@H]2CN1C(=O)c1ccccc1,0.59,-0.141,0.0141,0.58,1.63,1.51,0.654,1.56 (inactive),0.416,0.664,0.101,0.218 (inactive),0.323 (inactive),0.0727 (inactive),2.5,0.176 (inactive),0.246,-0.539,0.417,0.865
COCCOC(=O)N1C(=O)[C@@]2(c3cc(C#Cc4ccc(OC)cc4)ccc31)[C@H](C(=O)Nc1nc3ccccc3s1)[C@H]1C(=O)O[C@H](c3ccccc3)[C@H](c3ccccc3)N1[C@@H]2c1ccccc1OCCO,-0.233,0.444,-0.126,0.329,1.02,0.176,0.923,0.349 (inactive),-0.179,-0.283,1.58,0.455 (inactive),0.318 (inactive),1.62 (inactive),1.55,1.86 (inactive),-0.179,1.06,1.13,-0.0531
COC(=O)[C@@]1(Cc2ccc(F)cc2)[C@H]2c3cc(C(=O)N4CCCC4)n(CCO)c3C[C@H]2CN1C(=O)c1ccccc1,0.0451,-0.124,0.153,0.603,1.64,1.06,1.26,0.383 (inactive),0.537,0.628,-1.09,-0.215 (inactive),1 (inactive),-0.164 (inactive),2.88,0.208 (inactive),0.335,0.4,0.517,0.0753
Cc1c(-c2ccc(-c3ccc(Cl)c(Cl)c3)o2)nc(-c2ccccc2)c2c1CO[Si]2(C(C)C)C(C)C,-0.0834,0.343,-0.047,0.42,-0.558,0.568,0.294,0.422 (inactive),-0.324,0.21,0.371,-0.657 (inactive),-1.69 (inactive),0.069 (inactive),0.867,-1.34 (inactive),-0.216,0.423,-0.0183,-0.231
CC(C)CNC(=O)[C@@H]1c2ccccc2C(=O)N(C(C)C)[C@H]1c1ccc(CO)cc1,0.172,-0.0466,-0.138,-0.466,-0.811,-0.566,1.41,-0.981 (inactive),-0.117,-0.261,0.12,-1.37 (inactive),0.0396 (inactive),-0.421 (inactive),2.33,0.794 (inactive),-0.166,0.126,0.0151,-0.246
O=C1OCCC=C[C@H]2OC34C=CCN(c5ccc(Cl)cc5)C(=O)[C@H]3N(CCO)C(=O)[C@@H]4C12 (stereo not given in full),0.0828,1.85,-0.166,-0.434,-0.568,-0.666,-0.501,-0.0731 (inactive),-0.564,-0.0618,-0.502,-0.237 (inactive),-0.335 (inactive),-0.253 (inactive),-0.241,0.474 (inactive),-0.121,-0.545,-0.0792,-0.194
C=CC[C@]1(C(=O)OC)N=C(c2ccc(OCCCO)cc2)O[C@H]1c1ccccc1N=[N+]=[N-],0.638,0.402,0.288,1.13,1.42,1.5,1.4,3.21 (inactive),1.03,0.33,1.54,-0.747 (inactive),-0.652 (inactive),1.35 (inactive),3.36,-0.225 (inactive),0.529,1.41,1.08,0.686
COCCOC(=O)N1C(=O)[C@@]2(c3ccccc31)[C@H](c1ccc(OCCO)cc1)N1[C@H](c3ccccc3)[C@H](c3ccccc3)OC(=O)[C@H]1[C@@H]2C(=O)N1CCN(c2ncccn2)CC1,-0.185,0.751,0.0323,0.559,1.47,1.33,1.24,-0.132 (inactive),0.742,0.107,1.54,1.52 (inactive),1.01 (inactive),5.4 (inactive),2.5,0.374 (inactive),0.101,1.34,1.05,0.241
